Compound activity as filed in PubChem.
IDE exosite inh – exo-site inhibitors of human insulin-degrading enzyme; z-score at 20 µM; P14735; purified IDE, FL-6b probe fluorescence polarization; active compounds read low; 17,000 compounds, 6.3% hits;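 active = z-score of -3 or lower, meaning strong loss of probe binding signal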;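 also: His-tagged human IDE residues 42-1019 made in E. coli with 30 nM FL-6b probe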
Target sequence (P14735 42-1019 limits assumed): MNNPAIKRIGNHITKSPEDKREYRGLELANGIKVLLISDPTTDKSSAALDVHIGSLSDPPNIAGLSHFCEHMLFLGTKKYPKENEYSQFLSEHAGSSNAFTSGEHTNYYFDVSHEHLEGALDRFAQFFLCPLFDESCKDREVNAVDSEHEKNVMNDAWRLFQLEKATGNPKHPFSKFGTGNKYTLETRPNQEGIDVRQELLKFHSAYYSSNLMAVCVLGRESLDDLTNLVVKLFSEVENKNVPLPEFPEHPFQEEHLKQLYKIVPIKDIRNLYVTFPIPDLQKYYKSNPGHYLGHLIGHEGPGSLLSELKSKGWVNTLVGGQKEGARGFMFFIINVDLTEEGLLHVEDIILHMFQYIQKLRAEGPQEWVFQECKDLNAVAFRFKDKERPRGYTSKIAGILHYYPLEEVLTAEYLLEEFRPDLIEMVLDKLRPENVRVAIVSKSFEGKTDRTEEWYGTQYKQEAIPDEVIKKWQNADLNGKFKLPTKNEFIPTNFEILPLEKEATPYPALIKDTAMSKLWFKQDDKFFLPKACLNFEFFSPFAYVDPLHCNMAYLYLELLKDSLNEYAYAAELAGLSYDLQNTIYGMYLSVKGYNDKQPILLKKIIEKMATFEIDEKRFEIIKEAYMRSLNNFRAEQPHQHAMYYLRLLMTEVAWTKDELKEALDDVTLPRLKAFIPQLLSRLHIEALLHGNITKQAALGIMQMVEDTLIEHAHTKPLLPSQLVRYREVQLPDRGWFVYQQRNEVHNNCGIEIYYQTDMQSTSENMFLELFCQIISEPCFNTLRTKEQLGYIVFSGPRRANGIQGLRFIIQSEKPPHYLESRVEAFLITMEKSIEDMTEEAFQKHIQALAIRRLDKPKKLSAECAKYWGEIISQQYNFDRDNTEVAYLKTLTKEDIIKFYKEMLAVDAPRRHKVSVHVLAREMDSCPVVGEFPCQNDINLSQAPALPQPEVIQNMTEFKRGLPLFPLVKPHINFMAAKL
Starred values were filed as active, the others as inactive; ! = not active in a repeat. The sample as a whole holds a higher share of hits than the screen did.

SMILES | IDE exosite inh
N#C[C@@H]1[C@H](c2ccccc2/C=C/c2ccccc2)[C@H](CO)N1S(=O)(=O)c1ccccc1 | 3.42
Fc1ccccc1-c1ccc(C2[C@@H]3CN(Cc4ccccc4)C[C@H]2N3)cc1 (stereo partly specified) | 2.34
O=C(CN1CCOCC1)N1CCCCN2[C@H](CO)[C@@H](c3ccc(/C=C/c4ccccc4)cc3)[C@@H]2C1 | -3.73*
N#C[C@@H]1[C@@H](c2ccc(C3=CCCC3)cc2)[C@@H](CO)N1C(=O)c1cccc(F)c1 | 3.22
O=C(CN1CCOCC1)N1CCCCN2[C@H](CO)[C@@H](c3ccc(C#Cc4ccccc4F)cc3)[C@@H]2C1 | -2.88
O=C(Nc1ccccc1)N1CCCCN2[C@@H](CO)[C@@H](c3ccc(C#Cc4cccnc4)cc3)[C@@H]2C1 | 4.1
COc1ccc2c3c([nH]c2c1)[C@H](CO)N(Cc1ccccn1)CC31CN(C(=O)CC2CC2)C1 | -0.0173
C/C=C/c1ccc([C@@H]2[C@H](CO)N3CCCCN(C(=O)CN(C)C)C[C@@H]23)cc1 | 3.92
CCC(=O)N1[C@H](CO)[C@H](c2ccc(C3=CCCCC3)cc2)[C@H]1CNC1CCCC1 | 3.06
Cn1cnc(S(=O)(=O)N2CCCCN3[C@H](CO)[C@H](c4ccc(-c5ccc(F)cc5)cc4)[C@@H]3C2)c1 | 3.94
Cc1ccc(-c2ccc([C@H]3[C@@H](CO)N4C(=O)CN(C(=O)c5ccc(F)cc5)C[C@H]34)cc2)cc1 | 1.24
COc1cccc(S(=O)(=O)N2CCCCN3[C@H](CO)[C@H](c4ccc(-c5cccnc5)cc4)[C@H]3C2)c1 | 1.12
C[C@@H]1CCCCO[C@H](CN(C)C(=O)Nc2ccc(C(F)(F)F)cc2)[C@H](C)CN([C@H](C)CO)C(=O)c2cc(NS(=O)(=O)c3cn(C)cn3)ccc2O1 | 1.02
COCC(=O)NC[C@H]1N[C@H](CO)[C@H]1c1ccc(-c2ccccc2F)cc1 | -3.27*
COc1ccc(NC(=O)N2CC(=O)N3[C@H](CO)[C@H](c4ccc(/C=C/c5ccccc5)cc4)[C@@H]3C2)cc1 | -1.18
c1ccc(CN2[C@@H]3CNC[C@H]2C3c2ccc(-c3cccnc3)cc2)nc1 (stereo partly specified) | 1.71
O=C(C[C@H]1CC[C@@H]2[C@H](COC[C@@H](O)CN2C(=O)Nc2ccc(F)cc2)O1)NC1CCC1 | 0.319
CO[C@H]1CN(C)C(=O)c2cc(NC(=O)c3ccc(Oc4ccccc4)cc3)ccc2OC[C@@H](C)NC[C@@H]1C | -13.2*
O=C(C[C@@H]1C[C@@H]2c3cc(NC(=O)NC4CCCC4)ccc3O[C@@H]2[C@H](CO)O1)NCc1ccccc1F | -0.151
CCCNC(=O)N1C[C@@H]2N[C@H](C1)C2c1ccc(-c2ccccc2C)cc1 (stereo partly specified) | -7.81*!
O=C(C1CC1)N1CC(=O)N2[C@H](C1)[C@@H](c1ccc(-c3ccccc3F)cc1)[C@@H]2CO | -8.07*
O=S(=O)(c1ccccc1)N1CCCCN2[C@@H](CO)[C@H](c3ccc(C#Cc4ccccc4)cc3)[C@@H]2C1 | 3.77
C/C=C/c1ccc(C2[C@@H]3CN(S(=O)(=O)c4cccc(OC)c4)C[C@H]2N3)cc1 (stereo partly specified) | 0.724
O=C(Nc1ccc(F)cc1)N1CCCCN2[C@H](CO)[C@@H](c3ccc(C4=CCCCC4)cc3)[C@H]2C1 | 4.99
CCCC#Cc1ccc([C@H]2[C@H](CO)N3C(=O)CN(S(=O)(=O)Cc4ccccc4)C[C@@H]23)cc1 | 5.87
SMILES | IDE exosite inh
CCCNC(=O)N1[C@@H]2CNC[C@H]1C2c1ccc(-c2ccc(C)cc2)cc1 (stereo partly specified) | -3.16*!
COc1cccc(-c2ccc([C@@H]3[C@H](CO)N4C(=O)CN(C(=O)C5CCC5)C[C@@H]34)cc2)c1 | -10.5*
COc1ccc(C#Cc2ccc([C@@H]3[C@@H](CO)N4CCCCN(C(=O)Nc5ccccc5F)C[C@@H]34)cc2)cc1 | 0.142
CC(C)C#Cc1ccc([C@@H]2[C@H](CO)N3C(=O)CN(C(=O)C4CCCCC4)C[C@@H]23)cc1 | 1.76
O=C(CN1CCOCC1)N1CCCCN2[C@H](C1)[C@@H](c1ccc(/C=C/c3ccccc3)cc1)[C@@H]2CO | -4.6*
O=C(c1cccc(F)c1)N1CC(=O)N2[C@H](C1)[C@@H](c1ccc(-c3ccccc3F)cc1)[C@@H]2CO | -3.92*
Cc1ccccc1-c1ccc([C@H]2[C@H](CO)N3CCCCN(S(C)(=O)=O)C[C@@H]23)cc1 | -4.62*
O=C(Nc1ccc(F)cc1)N1CC(=O)N2[C@H](C1)[C@H](c1ccc(C#Cc3ccc(F)cc3)cc1)[C@@H]2CO | 0.485
CS(=O)(=O)N1CC(=O)N2[C@@H](CO)[C@@H](c3ccc(Br)cc3)[C@@H]2C1 | -1.12
O=C(Nc1ccccc1F)N1CC(=O)N2[C@H](CO)[C@H](c3ccc(C#Cc4ccc(F)cc4)cc3)[C@H]2C1 | 1.87
Cc1cccc(-c2ccc([C@H]3[C@@H](CO)N4CCCCN(CCC(F)(F)F)C[C@@H]34)cc2)c1 | 0.47
CN1C(=O)c2cc(NS(=O)(=O)c3cccc(F)c3)ccc2OC[C@H]2O[C@@H](CC(=O)N3CCc4ccccc4C3)CC[C@H]21 | -0.947
CN(C)C(=O)c1cccc(-c2ccc([C@@H]3[C@@H](CO)N(C(=O)C4CCCCC4)[C@H]3C#N)cc2)c1 | 4.6
O=C(c1cccnc1)N1CC(=O)N2[C@@H](CO)[C@H](c3ccc(/C=C/c4ccccc4)cc3)[C@@H]2C1 | -15*
